# Assay outcomes (PubChem BioAssay)
# UBC13 inh = human UBC13 polyubiquitination inhibition | P61088 | UBC13 polyubiquitin chain formation, TR-FRET | inhibition, % at 20 µM | hit rate 0.47% among 330,000; in the data active = inhibition above about 45%, passing the limit was not always enough
# Target sequence (P61088 whole entry, looked up): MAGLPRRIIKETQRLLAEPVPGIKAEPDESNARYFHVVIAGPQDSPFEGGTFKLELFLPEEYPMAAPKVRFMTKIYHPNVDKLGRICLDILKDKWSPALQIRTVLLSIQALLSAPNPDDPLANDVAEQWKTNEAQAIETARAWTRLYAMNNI
# MEKK2wt PB1 HTS = raises or lowers MEK5 binding to wildtype human MEKK2 PB1 domain; AID 1531; hit rate 1.1% among 290,000; Q9Y2U5; bead flow cytometry, Alexa488-MEK5 binding to MEKK2 WT; actives lie on both sides; binding response (% of control), % at 10 µM; in the data active = binding response below about 67% or above about 130%
# MEKK2 mut-MEK5 = signal of MEK5 binding to mutant human MEKK2 PB1 domain; bead flow cytometry, Alexa488-MEK5 binding to MEKK2 mutant; percent response, % at 10 µM; hit rate 0.35% among 290,000; AID 1530; in the data active = percent response above about 24%, passing the limit was not always enough
# MEKK3 PB1 HTS = modulators (inhibitors or enhancers) of MEK5 binding to human MEKK3 PB1 domain; hit rate 1.4% among 290,000; AID 1529; Q99759; binding response (% of control), % at 10 µM; bead-based flow cytometry, Alexa488-MEK5 binding to MEKK3; actives lie on both sides; 0 = blocked by unlabeled MEK5, 100 = vehicle;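 active = binding response more than 3 SD above or below the average of its plate-row segment, actives on both sides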;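 also: Alexa488 bead fluorescence after subtracting the streptavidin-only scavenger bead signal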
# MEKK2wt confirm = raises or lowers MEK5 binding to wildtype human MEKK2, retest | shares compounds with MEKK3 PB1 HTS | hit rate 2.4% among 5,900 | binding response (% of control), % at 10 µM | AID 1892 | bead flow cytometry, Alexa488-MEK5 binding to MEKK2 WT; actives lie on both sides; in the data active = binding response below about 16% or above about 210%; inactive = in between
# MEKK2mut-MEK5 = signal of MEK5 binding to mutant human MEKK2, retest; shares compounds with MEKK3 PB1 HTS; bead flow cytometry, Alexa488-MEK5 binding to MEKK2 mutant; percent response, % at 10 µM; hit rate 2% among 5,900; AID 1893; in the data active = percent response mostly above about 71%, no sharp cut-off; inactive = mostly below about 38%;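 also: higher means compound restores mutant binding toward wildtype level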
# MEKK3-MEK5 inh = MEKK3-MEK5 PB1 inhibition, single concentration confirmation; bead flow cytometry, Alexa488-MEK5 binding to MEKK3; active compounds read low; hit rate 1.8% among 5,900; shares compounds with MEKK3 PB1 HTS; binding response (% of control), % at 10 µM;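 active = binding response below 72% of control, or above a set upper limit, though filed actives all read lower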;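 also: lower values mean stronger disruption of MEK5 binding to MEKK3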
# Hits are given with their value; - = inactive; . = no result shown; [ ] = remark or other dose. Shown are actives, neighbours in structure and some others; about 2.3% of the full set was active somewhere.
SMILES,UBC13 inh,MEKK2wt PB1 HTS,MEKK2 mut-MEK5,MEKK3 PB1 HTS,MEKK2wt confirm,MEKK2mut-MEK5,MEKK3-MEK5 inh
COc1ccc(C(=O)Cn2nc(CNc3ccc(Br)cc3)[n+]3c2CCCCC3)cc1,-,150,-,-,-,-,-
O=C(CCCc1nc(-c2ccccc2Cl)no1)NCc1cccnc1,-,-,-,123.0,-,-,-
COc1ccc(-c2csc(N(CCCN(C)C)C(=O)c3cccs3)n2)cc1,-,-,-,-,.,.,.
Cc1ccc(/C=C2\SC(=S)N(CC3CCCO3)C2=O)o1 (configuration not stated),-,-,-,-,.,.,.
CCCNS(=O)(=O)c1ccc(OCC(=O)N2CCOCC2)cc1,-,-,-,69[inhibitor],-,-,-
COCCNCC1C(Oc2ccc(Cl)cc2)C(=O)N1c1ccccc1C (configuration not stated),-,-,-,-,.,.,.
COc1cccc(NC(=O)c2nc3ncccn3n2)c1,-,2.0[inhibitor],-,2.0[inhibitor],-,-,-
CCOC(=O)C1CSC2(CCC(c3ccccc3)CC2)N1 (configuration not stated),-,-,-,146,-,-,-
O=C(CN1C2=NCCN2c2ccccc21)c1ccc(Br)s1,-,-,-,142,-,-,-
Cc1c(C)c2ccc(OCC(=O)N3CCOCC3)c(C)c2oc1=O,-,-,-,-,.,.,.
CCOC(=O)C(NC(=O)c1ccccc1)(OCc1ccccc1)C(F)(F)F (configuration not stated),-,-,-,159,-,-,-
COCCCNc1oc(COc2ccc(Cl)cc2Cl)nc1C#N,-,-,-,-,.,.,.
COc1ccc(/C=C2/Sc3ccc(C(=O)NCCCN4CCOCC4)cc3NC2=O)cc1OC,-,-,-,-,.,.,.
CCN1/C(=C/c2ccc3cc(C)cc(C)c3[n+]2CC)Sc2cc(C)ccc21,.,25.0,-,34.0[inhibitor],-,-,54.0
Cc1ccc(C(=O)NC(=S)Nc2nc(-c3cccc([N+](=O)[O-])c3)cs2)c(Cl)c1,-,-,-,45[inhibitor],-,-,-
O=C(CNC(=O)c1cccs1)Nc1ncccc1O,-,.,.,.,.,.,.
CC(=O)Nc1cc(C(=O)N(C)Cc2ccco2)ccc1Sc1ccc(Cl)cc1,-,-,-,142.0,-,-,-
NC(=O)CC(NC(=O)c1ccccc1)c1ccc(N2CCC(Br)CC2)c([N+](=O)[O-])c1 (configuration not stated),-,-,-,77.0[inhibitor],-,-,-
CCC(=O)Nc1ccccc1C(=O)OCC(=O)c1cccc2ccccc12,-,-,-,68[inhibitor],-,-,-
O=C(C[n+]1cc(-c2ccc(F)cc2)n2c1CCC2)Nc1nc(-c2ccc(F)cc2)cs1,-,-,-,-,.,.,.
Cc1ccc(-c2csc(NC(=O)C[n+]3cc(-c4ccccc4)n4c3CCC4)n2)cc1,-,167,-,-,-,-,-
O=C1NC2(C=Cc3c(ccc4ccccc34)O2)Oc2ccccc21 (configuration not stated),-,2.0[inhibitor],-,2.0[inhibitor],-,-,-
Cc1ccc2cccc(S(=O)(=O)NC3CCS(=O)(=O)C3)c2n1 (configuration not stated),-,-1.0[inhibitor],-,2.0[inhibitor],-,-,-
Cc1cc(=O)oc2cc(NC(=O)C(CCCN=C(N)N)NC(=O)OCc3ccccc3)ccc12 (configuration not stated),-,-,-,-,.,.,.
CCN1CCN(CCCN(Cc2ccco2)C(=S)Nc2ccc(Cl)c(C)c2)CC1,-,-,-,-,.,.,.
SMILES,UBC13 inh,MEKK2wt PB1 HTS,MEKK2 mut-MEK5,MEKK3 PB1 HTS,MEKK2wt confirm,MEKK2mut-MEK5,MEKK3-MEK5 inh
COC(=O)/C=C1\S/C(=N/N=C/c2ccc(Cl)cc2)NC1=O,-,-,-,-,.,.,.
N#Cc1ccc2ccn(CC(=O)NCc3ccco3)c2c1,-,139,-,-,-,-,-
Cc1ncc([N+](=O)[O-])n1CC(=O)Nc1cccc(C(F)(F)F)c1,-,-,-,-,.,.,.
CN(Cc1ccc(Cl)s1)C(=O)CN1C(=O)N(C)C2(CCCCC2)C1=O,-,.,.,.,.,.,.
C[C@H](CO)N1C[C@H](C)[C@@H](CN(C)C(=O)Nc2ccc3c(c2)OCO3)Oc2ccc(NC(=O)CCC(F)(F)F)cc2C1=O,-,.,.,.,.,.,.
COc1ccc(/C=N/NC(=O)CCn2cnc(-c3ccccc3)c2-c2ccccc2)cc1OC,-,-,-,64[inhibitor],-,-,-
Cc1csc2c(N3CCN(C(=O)c4ccc(C(C)(C)C)cc4)CC3)ncnc12,-,-,-,131,-,-,-
CCOC(=O)C1=C(CC)OC(N)=C(C#N)C1c1ccc(OC)c(C)c1OC (configuration not stated),-,2.0[inhibitor],-,2.0[inhibitor],-,-,-
